From PubChem BioAssay (NCI)
About 83,000 compounds went through this panel and 20% of them were active in at least one assay; those are over-represented in the sample as a whole.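 Compound tested at a single concentration for 48 hours in 96-well plates; a percent growth value below 10 was scored as active.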 Calls of active or inactive are those of the source.

What follows are molecules tested on CAKI-1 renal (assay: NCI-60 one-dose screen, 48 h (100 = growth as untreated, 0 = no growth, -100 = all killed)). Details: 10 µM unless noted.
Description: Growth inhibition of the CAKI-1 human tumor cell line is measured as a screen for anti-cancer activity. Cells are grown in 96 well plates and exposed to the test compound for 48 hours. Compounds are tested at a single concentration, which is 10^-5 M for most compounds. The reported endpoint is percent growth (GI% or GIPRCNT), where numbers from 0 - 100% represent growth inhibition, and numbers from -100% - 0 represent cell death. For example, a value of 40 represents 60% growth inhibition. A value of 0 means no net growth occurred over the course of the experiment. A value of -40 indicates 40% of cells at the beginning of the experiment died by the end of the experiment. A value of -100 means all cells are dead at the end of the experiment.
NCI-60 Human Tumor Cell Lines Screen was performed using the standard one-dose NCI protocol, which is described in more detail at https://dtp.cancer.gov/discovery_development/nci-60/default.htm.
Compounds with GIPRCNT values below 10 were considered active. Activity score was based on GIPRCNT using the following formula: […]
Score is 0 for GIPRCNT values of 100 or above, 50 for GIPRCNT values of 0, and 100 for GIPRCNT values of -100.

| SMILES | growth |
| --- | --- |
| N#Cc1c(-c2ccccc2)nc2c(c(-c3ccccc3)nn2-c2ccccc2)c1-c1ccc(O)cc1 | 53.4% (inactive) |
| CCN(CC)CC[n+]1cc2cc(OC)c(OC)cc2c2ccc3cc4c(cc3c21)OCO4 | 26.5% (inactive) |
| Nc1c(C(=O)Nc2ccnc3ccccc23)sc2nc3c(cc12)CN(Cc1ccccc1)CC3 | 74.7% (inactive) |
| COc1ccccc1/C(C)=N/NC(=O)CSc1nc2ccccc2c(=O)n1Cc1ccc(S(N)(=O)=O)cc1 | 85.4% (inactive) |
| CCCCCN1C=C/C(=C\C(=O)N2CCCc3ccccc32)c2ccccc21 | 80.3% (inactive) |
| COc1cc(/C(C)=C(\c2ccc(Cl)cc2)c2ccc(OCCN(C)C)cc2)ccc1F | 62.7% (inactive) |
| NCCCCCCNc1cc(-c2cccc(OC(F)(F)F)c2)nc2ccc(N3CCCC3)cc12 | -45.9% (active) |
| COC(=O)C1=C(C(=O)ON)[C@@H]2C=C[C@@]1([C@@H](Cc1ccccc1)Nc1ccccc1)O2 | 86% (inactive) |
| O=C1/C=C/[C@@H](O)[C@@H]2C[C@@H](O)C[C@H]2/C=C/CCC[C@H](CCc2ccc3ncccc3c2)O1 | -10.2% (active) |
| O=S(=O)(NCCNc1nccc(-c2c(-c3cccc(F)c3)nc3sccn23)n1)c1ccc(Cl)cc1 | 41.1% (inactive) |
| OCc1cnccc1NCCCOc1ccccc1 | 95.7% (inactive) |
| O=S(=O)(NCCCNc1nccc(-c2c(-c3cccc(O)c3)nc3occn23)n1)c1ccc(Cl)cc1 | 75.9% (inactive) |
| C#Cc1cccc(NC(=O)Nc2cccc(NC(=O)CCl)c2)c1 | 15.8% [8.25 µM] (inactive) |
| COc1ccc(-c2[nH][nH]c(=O)c2-c2nc3ccccc3s2)cc1 | 88% (inactive) |
| O=C(c1ccccc1)N1N=C(c2ccc(-n3ccc(C(F)(F)F)n3)c(F)c2)CC1c1ccc[nH]1 (stereo not given) | 98.3% (inactive) |
| O=C1c2ccc3c4c(ccc(c24)C(=O)N1CCCNCc1ccccc1Cl)C(=O)N(CCCNCc1ccccc1Cl)C3=O | -12.6% (active) |
| CC/C(=C\c1ccc(OC)cc1)C(=O)c1ccc(OC)cc1 | 69.6% (inactive) |
| COc1cc(C2C3=C(COC3=O)N(CCO)c3cc4c(cc32)OCO4)cc(OC)c1OC (stereo not given) | 50.6% (inactive) |
| O=C(C[n+]1cccc2ccccc21)c1ccc(O)c(O)c1 | 83.6% (inactive) |
| CCN1C(=O)N(CC)C2Nn3c(s/c(=C\c4ccc(OC)cc4)c3=O)=NC21 (stereo not given) | 31.9% (inactive) |

| SMILES | growth |
| --- | --- |
| Cc1ccc(-c2[nH][nH]c(=O)c2-c2nc3ccccc3s2)cc1 | 88.7% (inactive) |
| CN(C)c1ccc(C2C(C#N)=C(/N=C/c3ccccc3)Oc3c2ccc2ccccc32)cc1 (stereo not given) | 20.7% (inactive) |
| CCC(CC)NCC(C)(C)O | 89.5% (inactive) |
| COc1cc2c(c(OC)c1OC)CCC(c1cccc(NC(=O)c3cccc(Br)c3)c1)O2 (stereo not given) | 91.5% (inactive) |
| CC1(C)NCCC[C@]2(C)[C@H]3CC(=O)[C@H]4[C@@H]5C[C@](C)(CO)CC[C@]5(C)CC[C@@]4(C)[C@]3(C)CC[C@@H]12 | 81.6% (inactive) |
| CN1[C@@H]2CC[C@H]1/C(=C\c1ccccc1)C(=O)/C2=C/c1ccccc1 | 41.3% (inactive) |
| O=S(=O)(NCCNc1nccc(-c2c(-c3cccc(O)c3)nc3occn23)n1)c1ccc(C(F)(F)F)cc1 | 69.6% (inactive) |
| COc1cccc(/C=N/NC(=O)c2cnn3c2NC(c2ccccc2)C3)c1Oc1ccccc1 (stereo not given) | 78.2% (inactive) |
| COc1cc2oc(-c3cccc(C(=O)Nc4ccccc4)c3)cc(=O)c2c(O)c1OC | 48.9% (inactive) |
| O=S(=O)(NCCNc1nccc(-c2c(-c3cccc(F)c3)nc3sccn23)n1)c1ccc(Br)cc1 | 35.1% (inactive) |
| COc1cc(/C=C/c2cc(O)c(C(C)=O)c(O)c2)cc2c1O[C@]1(C)CC[C@@H](O)C(C)(C)[C@H]1C2 | 45% (inactive) |
| Cc1ccc(/C=N/NC(=O)CSc2nc3ccccc3c(=O)n2Cc2ccc(S(N)(=O)=O)cc2)cc1 | 64% (inactive) |
| NS(=O)(=O)c1ccc(CCN2C(=O)C3C(C2=O)C2(Cl)C(Cl)=C(Cl)C3(Cl)C2(Cl)Cl)cc1 (stereo not given) | 71.7% (inactive) |
| COc1cccc(-c2nc3occn3c2-c2ccnc(NCCNS(=O)(=O)c3ccc(C(F)(F)F)cc3)n2)c1 | 64.3% (inactive) |
| CN1CCN(C(=O)[C@]23CCC(C)(C)C[C@H]2C2=CC[C@@H]4[C@@]5(C)C/C(=C/c6cccnc6)C(=O)C(C)(C)[C@@H]5CC[C@@]4(C)[C@]2(C)CC3)CC1 | 66.6% (inactive) |
| CCCOC(=O)N[C@H]1CCc2c(Cl)c(OC)c(OC)c(OC)c2-c2ccc(SC)c(=O)cc21 | 13.8% (inactive) |
| O=C(NO)c1ccc(-n2nc(-c3ccccc3)c3ccccc32)cc1 | 45.6% (inactive) |
| O=C(C1CCC1)N1N=C(c2ccc(-n3ccc(C(F)(F)F)n3)cc2)CC1c1ccc[nH]1 (stereo not given) | 91.5% (inactive) |
| Cc1cc2cc3ccc(N(C)C)cc3nc2cc1N | 30.5% (inactive) |
| CC(C)(C)c1cc(/C=N/NC(=O)c2ccccc2NC(=O)c2cccs2)c(O)c(C(C)(C)C)c1 | 19.8% (inactive) |
